For 13 molecules, binding signal results are on record in article PMC12864922, “TDP-43 directly inhibits mRNA accumulation in neurites through modulation of mRNA stability”.

The chains are these.
B1: ENSMUSG00000061578.89|Ksr2 (ssRNA)
RNA: GGGAGUUCUACAGUCCGACGAUCGCUUCGAUAUCCGCAUGCUACAAACAUCUGAUUUUAGAGGUCCCAUUCCAAGAUGGAAGUCACCGGUUGCCGCUGAGCACACAAUUCUGAAGGACAGUAGGCAGUCCUGCAGGUCUUUUUUAGCACAGGGCCUCUCUGGGGACCAGUCCCUGGCCUUCACCCUUCUCCCAUUUUGUAAGAACACUGUUCUAACUCACCUCAUGCCCACGCUACCCUGGGCAACUGGAGAACACCAUAGCGUUUCAGCUGAUGUGACAUUUGGUGUGACCUUUACCAGUUCCUCUUGCGGUCGCACUAGUGUGGAAUUCUCGGGUGUCAAGG
B2: ENSMUSG00000090935.496|Synj2bp (ssRNA)
RNA: GGGAGUUCUACAGUCCGACGAUCGCUUCGAUAUCCGCAUGCUACUUCACAUAACUAAGCCAUUCAGUACUUUUUGAAACUGACUUAGUAACAGGAGUCAUUGUAAGCUCCAUAGAAGGCAAGACGCAUUCCACAUCUUGUCUUGACCAGCAGCACUCUGGAGGCCCAGUGUCUGCUACCCUUCUUGUAUCUGAUGGCAUGGGUAACAGCUCUGCCAUGGGCCUGCUUACUUCUAGUAUUCACCUCAGGGCUUGGAAAUUGGUUUUGAAAGGCUUUUAGACAUAGAAAGUAAAACUAAUGGCAACUCUUGCGGUCGCACUAGUGUGGAAUUCUCGGGUGUCAAGG
B3: ENSMUSG00000032194.286|Kank2 (ssRNA)
RNA: GGGAGUUCUACAGUCCGACGAUCGCUUCGAUAUCCGCAUGCUAGGAUGGGUGGACGGAUGAGUGUGGGGUGGGUGGAUGGAUAAAUGAGCAAUGGAUGAGAAACUGGGUUGGCUGGUGGGUAGAUGUCAUGAUGGAGUCUUUGCACGUGUAUGAAACAGAAAACCAAACUUCAGGACAGACAGCUGCUGGUGUCUCUGGAUGCUCACAGCCUAGGGCACAUUUGAAAGGUCGUGCUCUGAGCUGAGCCCUGAGUUCCAGCCUUGUAGCCAGCAAGGGAGUUUAUUUAAGGUUCUGGAAGCAUCCUCUUGCGGUCGCACUAGUGUGGAAUUCUCGGGUGUCAAGG
B4: ENSMUSG00000058297.12|Spock2|179:183;187:200;209:220;234:240;249:258 (ssRNA)
RNA: GGGAGUUCUACAGUCCGACGAUCGCUUCGAUAUCCGCAUGCUAGGGUGAGGCAGAUGAUGGAGGCUACAUCUGGUAGAUAGCCCUCGACGGCCUCGGCAGGCCAGGGUGCCGACGGCCAGAAAGACAGGCCAGAAGAGACCUGGACAACAGCAGGCAACUUAGCAAAUGGAUCCGGAAGUCAGUGCGGAGGACCCUGGCUCCAGUGGGGGAGGACUGGGGACACACGCUACACACAUACACACAUAUGAGAACACACACAUACAUGUGAGAUGUGACACACACAUGUGAGAACACACAUACUGCUCUUGCGGUCGCACUAGUGUGGAAUUCUCGGGUGUCAAGG
B5: ENSMUSG00000058297.17|Spock2|149:153;157:170;179:190;204:210;219:228;234:259 (ssRNA)
RNA: GGGAGUUCUACAGUCCGACGAUCGCUUCGAUAUCCGCAUGCUAGUAGAUAGCCCUCGACGGCCUCGGCAGGCCAGGGUGCCGACGGCCAGAAAGACAGGCCAGAAGAGACCUGGACAACAGCAGGCAACUUAGCAAAUGGAUCCGGAAGUCAGUGCGGAGGACCCUGGCUCCAGUGGGGGAGGACUGGGGACACACGCUACACACAUACACACAUAUGAGAACACACACAUACAUGUGAGAUGUGACACACACAUGUGAGAACACACAUACUGAGAACACACACACACACACACACACACACACUCUUGCGGUCGCACUAGUGUGGAAUUCUCGGGUGUCAAGG
B6: ENSMUSG00000058297.10|Spock2|191:195;199:212;221:232;246:252 (ssRNA)
RNA: GGGAGUUCUACAGUCCGACGAUCGCUUCGAUAUCCGCAUGCUAGGAGGGUGAGGCGGGUGAGGCAGAUGAUGGAGGCUACAUCUGGUAGAUAGCCCUCGACGGCCUCGGCAGGCCAGGGUGCCGACGGCCAGAAAGACAGGCCAGAAGAGACCUGGACAACAGCAGGCAACUUAGCAAAUGGAUCCGGAAGUCAGUGCGGAGGACCCUGGCUCCAGUGGGGGAGGACUGGGGACACACGCUACACACAUACACACAUAUGAGAACACACACAUACAUGUGAGAUGUGACACACACAUGUGAGACUCUUGCGGUCGCACUAGUGUGGAAUUCUCGGGUGUCAAGG
B7: ENSMUSG00000058297.13|Spock2 (ssRNA)
RNA: GGGAGUUCUACAGUCCGACGAUCGCUUCGAUAUCCGCAUGCUAGGCAGAUGAUGGAGGCUACAUCUGGUAGAUAGCCCUCGACGGCCUCGGCAGGCCAGGGUGCCGACGGCCAGAAAGACAGGCCAGAAGAGACCUGGACAACAGCAGGCAACUUAGCAAAUGGAUCCGGAAGUCAGUGCGGAGGACCCUGGCUCCAGUGGGGGAGGACUGGGGAGUGUGGCUUGUGUGUAUGUGUGAUAUGAGAUGUGUGUGUAUGAUGUGAGAUGUGAGUGUGUGAUGUGAGAUGUGUGUAUGUGAGAUGUCUCUUGCGGUCGCACUAGUGUGGAAUUCUCGGGUGUCAAGG
B8: ENSMUSG00000058297.13|Spock2|173:177;181:194;203:214;228:234;243:252 (ssRNA)
RNA: GGGAGUUCUACAGUCCGACGAUCGCUUCGAUAUCCGCAUGCUAGGCAGAUGAUGGAGGCUACAUCUGGUAGAUAGCCCUCGACGGCCUCGGCAGGCCAGGGUGCCGACGGCCAGAAAGACAGGCCAGAAGAGACCUGGACAACAGCAGGCAACUUAGCAAAUGGAUCCGGAAGUCAGUGCGGAGGACCCUGGCUCCAGUGGGGGAGGACUGGGGACACACGCUACACACAUACACACAUAUGAGAACACACACAUACAUGUGAGAUGUGACACACACAUGUGAGAACACACAUACUGAGAUGUCUCUUGCGGUCGCACUAGUGUGGAAUUCUCGGGUGUCAAGG
B9: ENSMUSG00000058297.4|Spock2|227:231;235:248 (ssRNA)
RNA: GGGAGUUCUACAGUCCGACGAUCGCUUCGAUAUCCGCAUGCUAGGAGACAGAAGAGGCAGGGGAGGAGGCCGAGGAGGAGGAGGGUGAGGCGGGUGAGGCAGAUGAUGGAGGCUACAUCUGGUAGAUAGCCCUCGACGGCCUCGGCAGGCCAGGGUGCCGACGGCCAGAAAGACAGGCCAGAAGAGACCUGGACAACAGCAGGCAACUUAGCAAAUGGAUCCGGAAGUCAGUGCGGAGGACCCUGGCUCCAGUGGGGGAGGACUGGGGACACACGCUACACACAUACACACAUAUGAGAUGUGCUCUUGCGGUCGCACUAGUGUGGAAUUCUCGGGUGUCAAGG
B10: ENSMUSG00000058297.7|Spock2|209:213;217:230;239:250 (ssRNA)
RNA: GGGAGUUCUACAGUCCGACGAUCGCUUCGAUAUCCGCAUGCUAGGAGGAGGCCGAGGAGGAGGAGGGUGAGGCGGGUGAGGCAGAUGAUGGAGGCUACAUCUGGUAGAUAGCCCUCGACGGCCUCGGCAGGCCAGGGUGCCGACGGCCAGAAAGACAGGCCAGAAGAGACCUGGACAACAGCAGGCAACUUAGCAAAUGGAUCCGGAAGUCAGUGCGGAGGACCCUGGCUCCAGUGGGGGAGGACUGGGGACACACGCUACACACAUACACACAUAUGAGAACACACACAUACAUGUGAGAUGCUCUUGCGGUCGCACUAGUGUGGAAUUCUCGGGUGUCAAGG
B11: ENSMUSG00000058297.17|Spock2 (ssRNA)
RNA: GGGAGUUCUACAGUCCGACGAUCGCUUCGAUAUCCGCAUGCUAGUAGAUAGCCCUCGACGGCCUCGGCAGGCCAGGGUGCCGACGGCCAGAAAGACAGGCCAGAAGAGACCUGGACAACAGCAGGCAACUUAGCAAAUGGAUCCGGAAGUCAGUGCGGAGGACCCUGGCUCCAGUGGGGGAGGACUGGGGAGUGUGGCUUGUGUGUAUGUGUGAUAUGAGAUGUGUGUGUAUGAUGUGAGAUGUGAGUGUGUGAUGUGAGAUGUGUGUAUGUGAGAUGUGUGUGUGUGUGUGUGUGUGUGUGACUCUUGCGGUCGCACUAGUGUGGAAUUCUCGGGUGUCAAGG
B12: ENSMUSG00000058297.12|Spock2 (ssRNA)
RNA: GGGAGUUCUACAGUCCGACGAUCGCUUCGAUAUCCGCAUGCUAGGGUGAGGCAGAUGAUGGAGGCUACAUCUGGUAGAUAGCCCUCGACGGCCUCGGCAGGCCAGGGUGCCGACGGCCAGAAAGACAGGCCAGAAGAGACCUGGACAACAGCAGGCAACUUAGCAAAUGGAUCCGGAAGUCAGUGCGGAGGACCCUGGCUCCAGUGGGGGAGGACUGGGGAGUGUGGCUUGUGUGUAUGUGUGAUAUGAGAUGUGUGUGUAUGAUGUGAGAUGUGAGUGUGUGAUGUGAGAUGUGUGUAUGUGCUCUUGCGGUCGCACUAGUGUGGAAUUCUCGGGUGUCAAGG
B13: ENSMUSG00000061578.285|Ksr2 (ssRNA)
RNA: GGGAGUUCUACAGUCCGACGAUCGCUUCGAUAUCCGCAUGCUAGGAUAUAUCUCUGUGGCCAGGGCUGGACUGAGACUGACCCCCUCCUACUAAGCAUCUUAGAGUUUCUCUUUUCUCUUUAAUUGCAUCAGGACCCCUUUGGUCCAUGUACCCCGGUCUCUGUCACAUGCCUUUGUAUCUUGGAGGAAGUAAGAGAGGAGAGAGCCAGGGAGGGCUGAAGCUCUGGGACCCUGAAGUGUCCCCCGGGAACUGGGACUCACUCAUCUUCUCCUGUUUGUAGCUCAAUGACCCAGUGGGUCACACUCUUGCGGUCGCACUAGUGUGGAAUUCUCGGGUGUCAAGG

Whole data set: some 9,900 sequences, median “r (bound/input frequency ratio)” near 0.7, cut for the highest 2% near 6.5. This excerpt belongs to a sample that is enriched for the highest values.

The target in this test is TDP-43 (Homo sapiens, UniProt Q13148 1-414). As to the kind of experiment: RNA Bind-n-Seq with designed 260-mer pool; 25 mM Tris-HCl, 150 mM KCl, 3 mM MgCl2, BSA (printed 500 mg/mL), 20 units/mL SUPERase IN; pH not stated; 500 nM RNA pool, 1 h, 4 C; TDP-43 5, 50, 500 nM; high values mean tight binding. The note with it: protein: recombinant; tags: SBP (GST cleaved off with PreScission; pGEX-GST-SBP). The gist of the method: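 Recombinant SBP-tagged TDP-43 at 5, 50 or 500 nM was captured on streptavidin beads, then incubated 1 h at 4 °C with 500 nM of an in vitro-transcribed 260-nt 3′ UTR oligo pool in 25 mM Tris-HCl, 150 mM KCl, 3 mM MgCl2, BSA and SUPERase IN. Bound RNA was washed, eluted with biotin, reverse transcribed, PCR-amplified and sequenced. Binding is R, each oligo's mapped-read-normalized abundance in the bound sample divided by its abundance in input. Duplicates used two independent protein batches.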
TDP-43, sequence (Q13148 whole entry): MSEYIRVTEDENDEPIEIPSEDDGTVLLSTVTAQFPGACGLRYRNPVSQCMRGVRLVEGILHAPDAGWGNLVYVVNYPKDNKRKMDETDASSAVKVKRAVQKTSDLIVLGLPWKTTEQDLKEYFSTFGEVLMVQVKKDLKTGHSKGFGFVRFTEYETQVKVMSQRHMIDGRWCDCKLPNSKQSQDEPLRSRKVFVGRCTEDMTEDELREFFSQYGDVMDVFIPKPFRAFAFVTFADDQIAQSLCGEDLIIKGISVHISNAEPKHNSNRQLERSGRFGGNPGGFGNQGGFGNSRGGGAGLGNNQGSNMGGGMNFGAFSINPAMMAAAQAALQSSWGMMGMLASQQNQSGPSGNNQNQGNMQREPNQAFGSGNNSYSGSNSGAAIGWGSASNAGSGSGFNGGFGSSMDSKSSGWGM
Take B1: the binding signal was 0.288 R (bound/input frequency ratio).
With B2 the figure was 0.243 R (bound/input frequency ratio).
With B3 the figure was 5.11 R (bound/input frequency ratio); with B4, 2.28 R (bound/input frequency ratio); with B5, 2.9 R (bound/input frequency ratio).
As for B6, the figure is 2.04 R (bound/input frequency ratio).
Consider B7, for which the binding signal is 7.72 R (bound/input frequency ratio).
Consider B8, for which the binding signal was 2.37 R (bound/input frequency ratio).
As for B9, the figure is 2.44 R (bound/input frequency ratio); as for B10, 2.55 R (bound/input frequency ratio).
With B11 the figure was 8.62 R (bound/input frequency ratio); with B12, 8.09 R (bound/input frequency ratio).
As for B13, the figure is 0.368 R (bound/input frequency ratio).
